IL-1B inflam inh: inflammasome signaling inhibition, IL-1 beta readout. THP-1 LPS/ATP IL-1B secretion, AlphaLISA, 16 h; active compounds read low. activity change, % at 57.5 µM. hit rate 4.7% among 360,000; in the data active = activity change below about -50%; inconclusive = mostly about -30% to -49%
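THP-1 cells pretreated 1 hr with compounds (up to 57.5 uM final), then stimulated with LPS (250 ng/mL final) plus ATP (1.25 mM final); secreted IL-1B measured by AlphaLISA after 16 hr, decreased signal indicating inhibition.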
TDP1 cell CPT: DT40-hTDP1 cell growth loss with CPT | hit rate 12% among 420,000 | chicken DT40 Tdp1-/-;hTDP1 cells + 20 nM CPT, ATP luminescence, 48 h | AID 686979 | Potency, µM (series often up to 46.2 µM), without a hit: at the highest dose activity change, negative = growth inhibition, most hits filed as inhibitors; note: potency is the fitted concentration of half-maximal effect; nearly all actives have a fitted effect of over 55% in size
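Cell growth measured by CellTiter-Glo luminescence after a minimum 48 h, 37 C compound exposure with 20 nM CPT in Tdp1-knockout DT40 cells stably expressing hTDP1, seeded 400/well; qHTS titration format.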
ELG1 DNA repair: ELG1-dependent DNA repair inhibition | HEK293T ELG1-luciferase reporter, luminescence, 16 h; DNA damage induced by 5-fluorouridine | Potency, µM (highest dose often 46.1 µM), for the others: top-dose activity change, negative = inhibition, hits mostly inhibitors | hit rate 2.3% among 330,000 | AID 504467; note: potency is the fitted concentration of half-maximal effect; nearly all actives have a fitted effect of over 55% in size
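HEK293T cells expressing luciferase-tagged ELG1 (2,000/well) received 5-Fluorouridine plus compound or DMSO for 16 hr at 37 °C. Luciferase was read by ONE-Glo luminescence after 30 min at room temperature.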
HT1080NT lethal: kills 2HG-producing HT-1080-NT fibrosarcoma cells; HT-1080-NT fibrosarcoma viability, CellTiter-Glo ATP luminescence, 48 h; Potency, µM (series often up to 46.1 µM), for the others: top-dose activity, negative = less viability, hits mostly cytotoxic; hit rate 1.6% among 360,000; AID 686970;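 note: NT is the 2HG producing partner of a matched IDH1 knockdown line; potency is the fitted concentration of half-maximal effect; 0% = DMSO-treated cells and -100% = media-only wells without cells; nearly all actives have a fitted effect of over 55% in size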
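Luminescent CellTiter-Glo readout after 48 hours of compound exposure at 37 degrees C defined viability of HT-1080-NT cells. Activity was normalized to DMSO wells and cell-free media wells; concentration-response curves were fitted and assigned curve classes.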
HT1080 IDH1KD tx: toxicity to HT-1080 IDH1 knockdown cells (counter line). HT-1080 IDH1 knockdown viability, ATP luminescence, 48 h. Potency, µM (titrated, usually from 46.1 µM), for inactives: at the top dose activity, negative = toxicity, actives largely listed as cytotoxic. hit rate 2% among 360,000. AID 686971;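 note: potency is the fitted concentration of half-maximal effect; 0% = DMSO wells and -100% = cell-free medium wells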
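HT-1080-IDH1KD cells (IDH1 knocked down), 750/well in RPMI with 5% FBS, treated with compound 48 h at 37 degrees C. Viability by CellTiter-Glo luminescence, normalised to DMSO and no-cell wells; concentration-response curves classed.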
DT40 TDP1 no CPT: qHTS for Inhibitors of human tyrosyl-DNA phosphodiesterase 1 (TDP1): qHTS in cells in absence of CPT. Potency, µM (highest dose often 46.2 µM), inactives show at the top dose activity change, negative = growth inhibition, actives largely listed as inhibitors. hit rate 15% among 420,000. DT40 Tdp1-/- hTDP1 cells, no CPT, ATP luminescence, 48 h. AID 686978, 2013; note: potency is the fitted concentration of half-maximal effect; nearly all actives have a fitted effect of over 55% in size
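Stably hTDP1-transfected Tdp1-null chicken DT40 cells were treated with library compounds minus camptothecin and grown for at least 48 hr at 37 °C, after which cellular ATP was quantified by luminescence.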
Numbers without * were called inactive; [ ] = another dose, or the depositor's remark. Only some compounds are listed: those with a hit (about 19% of all), similar ones and a draw of the others. Unless noted, calls come from the whole dose curve; as a rule, active = well fitted curve in the direction sought with a large enough effect; inconclusive = small, poorly fitted or top-dose-only effect, or another doubt; inactive = no such curve, though single readings can be large; an effect the other way counts as inactive or inconclusive. Unless noted, % is set by controls: 0 for no effect and ±100 for the full control effect.

For Cc1ccc(-c2cc(-c3ccc(Cl)cc3)c(C#N)c(N)n2)o1 the results were IL-1B inflam inh -5.7, TDP1 cell CPT 6.51µM*, ELG1 DNA repair -10.4%, HT1080NT lethal 3.2%, HT1080 IDH1KD tx -12.3% and DT40 TDP1 no CPT 9.2µM*.
For Cc1ccc(-n2c(C)cc(C(=S)N3CCOCC3)c2C)cc1C the results were IL-1B inflam inh -67.3*, TDP1 cell CPT 23.1µM*, ELG1 DNA repair -23.3%, HT1080NT lethal inconclusive, HT1080 IDH1KD tx 17.4%[9.24 µM] and DT40 TDP1 no CPT 14.6µM*.
Screening CCOC(=O)c1ccc[n+](CC(=O)c2ccc(NC(=O)c3ccccc3)cc2)c1 returned IL-1B inflam inh 3.4, TDP1 cell CPT -13.3%, ELG1 DNA repair -6.4%, HT1080NT lethal -1.1%, HT1080 IDH1KD tx -0.3% and DT40 TDP1 no CPT 17.9%.
`CCCNC(=O)C1(C)CCCN(Cc2ccc3c(c2)OCO3)C1` (stereo unspecified) gave IL-1B inflam inh 3.7, TDP1 cell CPT -3.1%, HT1080NT lethal -0.6%, HT1080 IDH1KD tx 5.8% and DT40 TDP1 no CPT -18.9%.
Screening COc1ccc2c(c1)c(=O)oc1cc(OCC(=O)N3CCC(C)CC3)ccc12 returned IL-1B inflam inh -6.6, TDP1 cell CPT inconclusive, ELG1 DNA repair -20.7%, HT1080NT lethal inconclusive, HT1080 IDH1KD tx inconclusive and DT40 TDP1 no CPT 20.6µM*.
For CCS(=O)(=O)N1CC(=O)N(c2cccc(C)c2C)C(C)(C(=O)NC2CCCCC2)C1 (stereo unspecified) the results were TDP1 cell CPT -2.1% and DT40 TDP1 no CPT -8.6%.
`C[N+]1(C)[C@@H]2CC(OC(=O)C(O)(c3cccs3)c3cccs3)C[C@H]1[C@@H]1O[C@@H]12` (stereo partly specified) gave TDP1 cell CPT 9.7% and DT40 TDP1 no CPT -14.0%.
`CCc1ccc(CNC(=O)C2CCN(c3nn4cc(-c5ccc(OC)cc5)nc4s3)CC2)cc1` gave TDP1 cell CPT -19.8% and DT40 TDP1 no CPT -25.7%.
For O=C(Nc1cccnc1)c1ccc(-c2ccc(Cl)cc2)o1 the results were IL-1B inflam inh -7.9, TDP1 cell CPT -5.1%, ELG1 DNA repair inconclusive, HT1080NT lethal inconclusive, HT1080 IDH1KD tx 11.2% and DT40 TDP1 no CPT -11.9%.
For O=C(/C=C/c1cccs1)c1ccc([N+](=O)[O-])cc1 the results were IL-1B inflam inh -18.2, TDP1 cell CPT -28.7%, ELG1 DNA repair inconclusive, HT1080NT lethal inconclusive, HT1080 IDH1KD tx 19.5% and DT40 TDP1 no CPT -17.0%.
CCOc1nc2cnccc2n(CC(=O)Nc2ccc(C)c(C)c2)c1=O was read as IL-1B inflam inh -0.9, TDP1 cell CPT -21.8%, ELG1 DNA repair 10.9%, HT1080NT lethal 7.8%, HT1080 IDH1KD tx 8.6% and DT40 TDP1 no CPT -21.4%.
CCC(CC)C(=O)N(C)c1c(C)nc2c(OCC=C(C)C)cccn12 was read as IL-1B inflam inh 85.0, TDP1 cell CPT 13µM*, HT1080NT lethal inconclusive, HT1080 IDH1KD tx 14.6µM* and DT40 TDP1 no CPT 16.4µM*.
`COc1cc(-c2nc(S(=O)(=O)c3ccc(Br)cc3)c(N3CCOCC3)o2)cc(OC)c1OC` gave TDP1 cell CPT 11.6µM* and DT40 TDP1 no CPT 8.2µM*.
For O=C(N/N=C/c1cccs1)C1COc2ccccc2O1 (stereo unspecified) the results were IL-1B inflam inh 20.2, TDP1 cell CPT inconclusive, ELG1 DNA repair 4.1%, HT1080NT lethal inconclusive, HT1080 IDH1KD tx inconclusive and DT40 TDP1 no CPT 16.4µM*.
Screening COc1ccc(C)cc1NC(=O)Cn1cc(S(=O)(=O)Cc2ccccc2Cl)c2ccccc21 returned TDP1 cell CPT inconclusive and DT40 TDP1 no CPT 20.6µM*.
